Compounds without any hit were thinned out: in the full panel of roughly 79,000, 15% have a hit. Activity calls are given as the source filed them. Cut-off read from the data, not from the text of the source: active = growth inhibition above about 70%; inactive = the rest.
Tests used:
[1] = NCI Yeast Anticancer Drug Screen. Data for the rad50 strain (AID 155);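 note: 0% = growth of vehicle-only cultures of the same strain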; conditions: S. cerevisiae rad50 strain growth inhibition; at 50.0 µM; active compounds read high
In short: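 Compounds were tested on a yeast strain with an engineered DNA damage repair alteration; the reported value is growth inhibition normalised to vehicle treatment.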

[2] = NCI Yeast Anticancer Drug Screen. Data for the mec2-1 strain (AID 157); conditions: S. cerevisiae mec2-1 strain, at 50.0 µM, active compounds read high
In short: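 Growth inhibition is read against vehicle-treated controls after compound exposure of the mec2-1 yeast strain, which is defective in DNA damage repair or cell cycle control.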

[3] = NCI Yeast Anticancer Drug Screen. Data for the sgs1 mgt1 strain (AID 161);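 note: 0% = growth of cultures given vehicle only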; conditions: S. cerevisiae sgs1 mgt1 strain, at 50.0 µM, active compounds read high
In short: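 Compounds are added to genetically altered yeast, and growth is compared with cultures given vehicle alone to give percent inhibition.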

[4] = NCI Yeast Anticancer Drug Screen. Data for the cln2 rad14 strain (AID 165);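 note: 0% = growth equal to vehicle treated cultures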; conditions: S. cerevisiae cln2 rad14 strain, at 50.0 µM, active compounds read high
In short: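 Growth inhibition, relative to vehicle-treated controls, is the read-out. The test organism is a yeast strain with defined genetic alterations, cln2 rad14.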

[5] = NCI Yeast Anticancer Drug Screen. Data for the bub3 strain (AID 167); conditions: S. cerevisiae bub3 mutant strain, at 50.0 µM, active compounds read high
In short: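 Growth of a checkpoint-deficient yeast mutant is measured after compound exposure. Values represent inhibition relative to vehicle.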

[6] = NCI Yeast Anticancer Drug Screen. Data for the mlh1 rad18 strain (AID 175); conditions: S. cerevisiae mlh1 rad18 strain growth inhibition; at 50.0 µM; active compounds read high
In short: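 Cells of a genetically altered yeast strain, deficient in DNA damage repair, were treated with compound. Their growth was then compared with that of vehicle-treated cultures to give inhibition.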

Measured: growth inhibition

O=C1C(Cl)(Cl)C(=O)C(Cl)(Cl)C(=O)C1(Cl)Cl
inactive: [1] 20.2% | [2] 24.5% | [3] 47% | [4] 0.4% | [5] 16.3% | [6] 31.7%

O=P(CCC(F)(F)C(F)(F)C(F)(F)C(F)(F)C(F)(F)C(F)(F)C(F)(F)F)(N1CC1)N1CC1
inactive: [1] 25.4% | [2] -1.9% | [3] 8.15% | [4] -9.75% | [5] -1.2% | [6] 1.95%

c1ccc(-c2ccc(-c3ccccc3)c3nonc23)cc1
inactive: [1] -32.2% | [2] -2.25% | [3] -13.5% | [4] 23.4% | [5] 27.4% | [6] -4.45%

CCOC(=O)CC(CC(=O)OCC)(C(=O)OCC)C(=O)OCC
inactive: [1] -2.2% | [2] 4.45% | [3] 8.55% | [4] -57.2% | [5] -17.3% | [6] -1.95%

CCC(O)(C#CCl)CC
inactive: [1] 11.6% | [2] -10.9% | [3] 10% | [4] 10.2% | [5] -29.1% | [6] 11.1%

O=[N+]([O-])c1ccc(P(=O)(Nc2ccc3ccccc3c2)Nc2ccc3ccccc3c2)cc1
inactive: [1] 34.5% | [2] 15.2% | [3] 15.5% | [4] 0.2% | [5] 13.1% | [6] 46.5%

CN(C)c1nnnn1Cc1ccccc1
inactive: [1] -1.35% | [2] -3.8% | [3] -7.25% | [4] -26.3% | [5] 5.65% | [6] 1.8%

O=[N+]([O-])c1cc(F)cc(I)c1
inactive: [1] -3.15% | [2] -38.6% | [3] 2.15% | [4] 15.8% | [5] 4.25% | [6] -5%

COC1=C(OC)C(=O)C(COC2CCCCO2)=CC1=O (configuration not stated)
active: [4] 87.5%
inactive: [1] -4.9% | [2] -1.45% | [3] 8.75% | [5] 10.6% | [6] -6.65%

CCOc1ccc(Cc2ccccc2)cc1
inactive: [1] -8.95% | [2] -23.9% | [3] -7% | [4] 1.5% | [5] -8.25% | [6] -5.35%

COc1cccc2c1CCC(=O)C2C (configuration not stated)
inactive: [1] 35.1% | [2] -0.9% | [3] 14.3% | [4] -5.45% | [5] 13.6% | [6] 22.9%

Cc1cc2c(c(C(C)(C)C)c1)OC(=O)/C2=C1/C(=O)Oc2c1cc(C)cc2C(C)(C)C
inactive: [1] 8.3% | [2] -8% | [3] -9.25% | [4] 0.85% | [5] 2.3% | [6] -12.8%

CC(=O)C1CC2CCC1C2 (configuration not stated)
inactive: [1] 10.4% | [2] 12.8% | [3] -8.7% | [4] -12.4% | [5] 1.25% | [6] 7.9%

CC(C(=O)O)C(C)C(=O)Nc1ccccc1 (configuration not stated)
inactive: [1] 33.9% | [2] 6.15% | [3] 11.1% | [4] 24.4% | [5] 1.5% | [6] 28.4%

CC(=O)N1C(=O)NC(=O)C1(C)C
inactive: [1] -7% | [2] -29.9% | [3] 6.65% | [4] -18.5% | [5] 1.5% | [6] -7.15%

N#Cc1cccc(NC(=O)c2ccc(C(=O)O)c(C(=O)c3ccc(C(=O)O)c(C(=O)Nc4cccc(C#N)c4)c3)c2)c1
inactive: [1] -18.6% | [2] -9.7% | [3] -19% | [4] 8.35% | [5] 2% | [6] -20.8%

COc1ccc(C(c2cc3c(cc2O)OCO3)N2CCCC2)cc1 (configuration not stated)
inactive: [1] 17% | [2] -0.5% | [3] 15.9% | [4] -25.1% | [5] 12.1% | [6] 21.2%

BrC12CC3CC(CC(C3)C1)C2
inactive: [1] 21.8% | [2] 13.1% | [3] 9.4% | [4] 11.1% | [5] 9.25% | [6] 12.8%

O=C1C(=O)N(c2ccc(Cl)cc2Cl)C(=O)C(=O)C1c1nc2ccccc2s1
inactive: [1] 43.1% | [2] 29.7% | [3] 4% | [4] 24.2% | [5] 25.6% | [6] 29%

C=CCOC(=O)c1cccc(C)c1
inactive: [1] 9.7% | [2] 0.3% | [3] -1% | [4] -41.4% | [5] 9.9% | [6] 7.7%

CC(=O)/C=C(/C=N/O)c1ccccc1
inactive: [1] 10.7% | [2] -27.1% | [3] 14.2% | [4] 7.75% | [5] 10.1% | [6] -55.8%

O=P(Nc1ccc(Cl)cc1)(Nc1ccc(Cl)cc1)N1CCCCC1
inactive: [1] 23% | [2] -45.1% | [3] 5.8% | [4] -21% | [5] 19.9% | [6] 9.2%

ClC1CC2CCC1C2Br (configuration not stated) (tested in a mixture with another compound)
inactive: [1] -19.6% | [2] -14.2% | [3] -21.1% | [4] -31.9% | [5] -0.45% | [6] -17.1%

CCCCN(CCCC)CC(O)c1cc(-c2ccc(Cl)cc2)nc2cc(OC)c(OC)cc12 (configuration not stated)
inactive: [5] 51.8% | [6] 69.9%
active: [1] 99% | [2] 99.6% | [3] 99.7% | [4] 98.8%

CCCCn1c(=S)[nH]c2c(=O)n(C)c(=O)n(C)c21
inactive: [1] 4.95% | [2] 4.3% | [3] 7.55% | [4] -14.4% | [5] -7.35% | [6] 4%

CC(C)=CCC\C(C)=C/C=C/C(C)=C\C=C\C(C)=C/C=C/C=C(C)\C=C\C=C(C)/C=C/C=C(/C)CCC=C(C)C
inactive: [1] 7.15% | [2] -30.8% | [3] -29% | [4] 30.9% | [5] -30.6% | [6] 20.2%

O=C(O)C1(CC(CCCN2CCCCC2)c2ccccc2)CCCC1 (configuration not stated)
inactive: [1] -40% | [2] -9.65% | [3] -4.1% | [4] 6.4% | [5] -15.4% | [6] -36.3%

CCOC(=O)C(C)C(=O)NCc1ccccc1 (configuration not stated)
inactive: [1] -4.55% | [2] -4.9% | [3] -6.8% | [4] -43.5% | [5] 9.35% | [6] 11.3%

C[C@@]12CCC(=O)C=C1CC[C@H]1C2CC[C@]2(C)C1CC[C@H]2C(=O)COC(=O)CCC(=O)O (some centres not stated)
inactive: [1] -1.85% | [2] -7.8% | [3] 21.1% | [4] -22.4% | [5] 2.55% | [6] -33.7%

O=c1[nH]c2cc(Cl)c([N+](=O)[O-])cc2c2ccccc12
inactive: [1] 15.1% | [2] -7.35% | [3] 4.35% | [4] -42% | [5] -11.2% | [6] -0.25%

Cc1c2ccccc2nc(CSCCO)[n+]1[O-]
inactive: [1] -10.8% | [2] -22.1% | [3] -7.95% | [4] -2.1% | [5] 5.5% | [6] -16.2%

COc1cc([N+](=O)[O-])ccc1NC(=O)C(Br)C(Br)C(=O)O (configuration not stated)
inactive: [1] -6.6% | [2] 5.15% | [3] -12.5% | [4] -28.1% | [5] -0.35% | [6] 16.4%

O=C(O)C1(N(CCO)CCO)CCCC1
inactive: [1] -15.6% | [2] -11.7% | [3] 3.4% | [4] -35.3% | [5] -11.2% | [6] -1.65%

COC(CC1(OC)OC(=O)C=C1N)OC (configuration not stated)
inactive: [1] -7.05% | [2] 20.1% | [3] -12.7% | [4] -28.3% | [5] 16.8% | [6] -3.05%

COc1cc(N=C2C=CC(=O)C=C2)c2ncccc2c1
inactive: [1] 2.95% | [2] 1.05% | [3] 4.1% | [4] -33.1% | [5] -0.7% | [6] 3.75%

Cc1ccc(S(=O)(=O)N(C)C(C(=O)O)c2ccccc2)cc1 (configuration not stated)
inactive: [1] 22.4% | [2] -1.35% | [3] 7.15% | [4] -20.6% | [5] -7.8% | [6] 3%

CCCCCCCCCC(=O)N/N=C/c1ccncc1
inactive: [2] 23.1% | [4] 9.35% | [5] 26.2%
active: [1] 97.2% | [3] 98.8% | [6] 98.3%
